From PubChem
Hits are enriched below; roughly 2.9% of the tested compounds scored in any of these assays.
GAA850 FXN act = FXN promoter activators, primary screen, cell-based, luciferase luminescence, HEK293 lucGAA850; HEK293 lucGAA850 FXN promoter luciferase reporter, 24 h; percent of 10 µM SAHA response; activation, % at 6 µM; hit rate 0.56% among 360,000; AID 540364, 2011;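 active means activation above the average of all compounds screened plus 3 SD, cutoff fixed separately per campaign, cut at about 7.5% in these data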
FAS-TE inh = FAS thioesterase domain inhibitors, primary screen, biochemical, fluorescence intensity, uHTS. recombinant FAS-TE, OMFH fluorogenic substrate, fluorescence endpoint. inhibition, % at 15 µM. hit rate 0.67% among 360,000;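 active means compounds whose normalised, plate-corrected inhibition of enzyme fluorescence in the single-dose primary screen is 50% or more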
SMARCA2 activ = SMARCA2 (BRM) function activators, primary screen, cell-based, luminescence, high throughput; MG213 cells, MMTV-luciferase reporter, dexamethasone, overnight; activation, % at 9.1 µM; hit rate 1% among 370,000; in the data active means activation above about 7.8%
KLK7 zymogen act = proKLK7 zymogen activators, primary screen, biochemical, fluorescence intensity | hit rate 0.9% among 370,000 | purified proKLK7, EDANS-DABCYL substrate fluorescence; 100% is mature enzyme control, 0% vehicle | activation, % at 7 µM | Kallikrein-7 (Homo sapiens), P49862 | AID 652039, 2013;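 active means activation above the mean of all tested compounds plus 3 SD, computed per campaign excluding outliers beyond control limits, cut at about 13% in these data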
Target sequence (P49862 whole entry, looked up): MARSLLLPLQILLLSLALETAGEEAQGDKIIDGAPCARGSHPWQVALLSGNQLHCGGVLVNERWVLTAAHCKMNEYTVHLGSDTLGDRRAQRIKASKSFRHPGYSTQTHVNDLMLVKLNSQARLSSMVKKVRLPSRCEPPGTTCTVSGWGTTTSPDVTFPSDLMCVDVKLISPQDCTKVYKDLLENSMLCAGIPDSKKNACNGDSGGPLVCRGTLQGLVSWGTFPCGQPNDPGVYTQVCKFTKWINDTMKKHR
GAA30 FXN cntr = GAA30 FXN promoter activators, confirmation, counter-screen for GAA850 frataxin promoter activator project, cell-based, luminescence, HEK293, lucGAA30, triplicate | shares compounds with GAA850 FXN act | HEK293 lucGAA30 FXN promoter luciferase, 24 h; DMSO = 0%, 5 µM ipriflavone = 100% | activation, % at 6 µM | hit rate 66% among 1,900 | AID 588350, 2011;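 active means mean activation above the mean of solvent-only control wells plus 3 SD, cut at about 22% in these data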;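 further: counterscreen of GAA850 promoter hits where activity marks nonselective or luminescence artifacts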
GAA850 confirm = FXN GAA850 promoter activators in reporter cells, confirmation, cell-based, luminescence, HEK293 lucGAA850, triplicate; shares compounds with GAA850 FXN act; HEK293 lucGAA850 FXN promoter luciferase reporter, 24 h; 100% = activation by SAHA; activation, % at 6 µM; hit rate 86% among 1,900;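 active means mean activation above a set limit taken from the primary screen, cut at about 8% in these data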
A number is an active result; . = inactive; / = no result shown.

SMILES | GAA850 FXN act | FAS-TE inh | SMARCA2 activ | KLK7 zymogen act | GAA30 FXN cntr | GAA850 confirm
O=C(c1ccc(-c2cccc(Cl)c2Cl)o1)N1CCOCC1 | 8.8 | . | . | . | 108.0 | 39.1
CCc1ccc(CN(C(=O)c2cccs2)C2CCS(=O)(=O)C2)cc1 (stereo unspecified) | . | . | . | . | / | /
Cc1ccc(C(=O)N2CCC3(CC2)Oc2ccc(Cl)cc2C(=O)C32CC(c3ccccc3)=NO2)s1 (stereo unspecified) | . | . | . | . | / | /
COCc1cccc(-c2csc(C(NC(C)=O)c3cccc(OC)c3)n2)c1 (stereo unspecified) | . | . | . | . | / | /
O=C(NCCc1nc2ccccc2[nH]1)c1ccc(Cl)c([N+](=O)[O-])c1 | . | . | . | . | / | /
O=S1(=O)N=C(Nc2ccc(N3CCOCC3)c(Cl)c2)c2ccccc21 | 8.4 | . | . | . | 103 | 34
NS(=O)(=O)c1ccc(NC(=O)CSc2nnc(NC3CC3)s2)cc1 | . | . | . | . | / | /
CCOC(=O)N1CCN(C(=O)CCn2c(=S)[nH]c3ccccc3c2=O)CC1 | . | . | . | . | / | /
CS(=O)(=O)c1ccc(Nc2nc(C(N)Cc3ccc(F)cc3)cs2)cc1 (stereo unspecified) | . | . | . | . | / | /
CCOc1ccc2c(c1)c1nc3ccccc3nc1n2C | 7.7 | . | . | . | 74 | 21
Cc1cccn2c(=O)c(/C=C(\C#N)C(N)=O)c(N3CCN(c4cccc(Cl)c4)CC3)nc12 | . | . | . | . | / | /
CCOC(=O)c1sc(NC(=O)CCN2CCCCCC2)c(C(=O)OCC)c1C | 10 | . | . | . | . | .
COc1cc(C2C3C(=O)N(c4ccccc4)C(=O)C3ON2c2ccccc2)cc(OC)c1OC (stereo unspecified) | . | . | . | . | / | /
Nc1c(C(=O)c2ccccc2)oc2ccc([N+](=O)[O-])cc12 | 8.3 | . | . | . | 99 | 35
O=C(NCc1ccco1)c1ccc(S(=O)(=O)N2CCCCCC2)cc1 | . | . | . | . | / | /
Cc1cc(NC(=O)c2coc(=O)c(Br)c2)ccc1C(C)C | 8.4 | . | . | . | 89 | 50
CCCCN(C(=O)COC(=O)c1ccccc1)c1c(N)n(CCC)c(=O)[nH]c1=O | . | . | . | . | / | /
O=C(C1COc2ccccc2O1)N1CCc2ccccc21 (stereo unspecified) | 8.0 | . | . | . | 73 | 32
CCOC(=O)[C@@H]1[C@H]2COc3ccc(Br)cc3[C@H]2N2C(=O)N(c3ccc(Br)cc3)C(=O)[C@]12C | . | . | . | . | / | /
CN(Cc1ccccc1)C(=O)c1ccc(NC(=O)Cc2ccc(NC(=O)C3CCCN(C(=O)C4CCC4)C3)cc2)cc1 (stereo unspecified) | . | . | . | . | / | /
COc1cc(C(=O)Nc2ccc(NC(=O)c3ccco3)nc2)cc(OC)c1OC | . | . | . | . | / | /
C[C@@H](NC(=O)c1coc(=O)c(Br)c1)c1ccccc1 | 8.8 | . | . | . | . | .
N#Cc1nc(COc2ccccc2F)oc1N1CCCCCC1 | 9.6 | . | . | . | 47.1 | 23.7
C=CCN=c1sc(C(=O)OC)cc(=O)n1CC=C | . | . | . | . | / | /
COc1cc(/C=N/Nc2ccnc(=O)[nH]2)ccc1O | 7.7 | . | . | . | 31 | .
SMILES | GAA850 FXN act | FAS-TE inh | SMARCA2 activ | KLK7 zymogen act | GAA30 FXN cntr | GAA850 confirm
COc1ccc(-n2c(SCC(=O)O)nc3sc4c(c3c2=O)CCCC4)cc1 | 8.3 | . | . | . | 22 | 15
O=C(NCc1ccco1)c1ccc2c(=O)n(-c3ccccc3)c(=O)n(Cc3cccc(F)c3)c2c1 | . | . | . | . | / | /
NC(=O)c1ccsc1NC(=O)CSc1ccccc1F | 8.2 | . | . | . | 89 | 27
COc1cccc(C(=O)/C=C/Nc2cc(C)ccc2O)c1 | 11 | . | . | . | 47 | 33
CC[C@]12c3[nH]c4cc(-c5ccco5)ccc4c3CCN1C(=O)[C@@H](CC(=O)NC(C)(C)C)C[C@@H]2C(=O)N1CCN(C(=O)c2ccco2)CC1 | . | . | . | 115.8 | / | /
COC(=O)C1C(=O)/C(=C/N(C)C)C(=O)CC1(C)C (stereo unspecified) | . | . | . | . | / | /
CCn1c(SCc2ccccc2Cl)nc2nc3c(cc2c1=O)CCCC3 | 7.8 | . | . | . | . | 12
CCn1cc(/C=C/C(=O)c2ccc(O)cc2)c(C)n1 | 8.7 | . | . | . | 101.7 | 24.5
O=C(CSc1nc2ccccc2o1)NC1CCCC1 | 7.6 | . | . | . | . | .
COc1ccc(NC(=O)c2ccco2)cc1NC(=O)c1cccs1 | 9.4 | . | . | . | 23 | .
O=C(Nc1cccc(-n2cccn2)c1)C1CCCN(Cc2ccc(C#CCCO)cc2)C1 (stereo unspecified) | . | . | . | . | / | /
Brc1ccc2oc(-c3ccn[nH]3)cc2c1 | 7.8 | . | . | . | 116 | 38
O=C(c1cc2cc(Br)ccc2o1)N1CCOCC1 | . | . | . | . | / | /
Cc1cc(N/N=C/c2ccncc2)nc2ccccc12 | . | . | . | . | / | /
COc1ccc(CCNC(=O)c2cc(-c3ccco3)on2)cc1OC | 13 | . | . | . | 77 | 34
CN(C)c1ccc(NC(=O)Nc2ccc3c(c2)c(=O)n(C)n3Cc2ccccc2)cc1 | . | . | . | . | / | /
COc1ccc(/C(C)=N/Nc2ccc(C(=O)O)cc2)cc1OC | 8.5 | . | . | . | 93 | 32
O=C(Nc1cccc(Cl)c1)C1=Cc2cc(Cl)ccc2OC1 | . | . | . | . | / | /
CCOc1cc(/C=C(\C#N)C(=O)Nc2cccc(C(=O)O)c2)cc(Br)c1OC(=O)c1ccc(OC)cc1 | . | 84 | . | . | / | /
Cc1ccc(N2C(=O)CS(=O)C(c3ccccc3)C2=O)cc1C (stereo unspecified) | 8.2 | . | . | . | 58 | 16
O=[N+]([O-])c1nn(-c2ccc3c(c2)OCCO3)n(O)c1=NCc1ccc(F)cc1Cl | 9.8 | . | . | . | 91 | 30
Cc1nnc(SCC(=O)NCc2ccccc2)[nH]c1=O | . | . | . | . | / | /
Fc1ccc(-c2cn3cc(C(F)(F)F)cc(Cl)c3n2)cc1 | 8.8 | . | . | . | 97 | 35
O=C(/C=C/Nc1ccccc1O)c1ccco1 | . | . | . | . | / | /
